# From PubChem BioAssay
# Shown is part of a subset that was picked to be rich in hits.
# Pf Dd2 growth – Plasmodium falciparum Dd2 growth inhibition. P. falciparum Dd2 growth, SYBR Green, 72 h. Potency, µM (series often up to 28.9 µM), without a hit: top-dose activity, negative = inhibition, actives largely listed as inhibitors. hit rate 4.3% among 120,000. AID 1347417; active means well fitted inhibition curve with a large enough effect;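 further: plate controls were DMSO vehicle for no effect and reference drug for full effect; nearly all actives have a fitted effect of over 65% in size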
#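 Readout: SYBR Green fluorescence, 485 nm excitation, 535 nm emission, after ~16 h lysis at 37C. Before that, Dd2-infected red cells (2.5% hematocrit) grew 72 h with compound, 29 uM top final concentration.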
# Active calls of the source: *; i = inactive; [ ] = another dose, or the depositor's remark. Potency means the concentration at half of the fitted maximal effect.
SMILES,Pf Dd2 growth
CCCCN1C(=O)[C@@H]2C[C@@H](O)CN2C2(CN(C3CCCC3)C2)C1=O,-26.3%[44.1 µM]
COc1ccc(Cl)cc1-c1nc(C2CC(=O)N(c3ccc(F)cc3)C2)no1 (configuration not stated),11.2µM*
COC[C@H]1CCCN1C[C@H]1CN2CC[C@H]1C[C@@H]2CNC(=O)c1ccc(C(F)(F)F)cc1,i
CC(C)C12CN3CC(C(C)C)(CN(C1)C3c1ccc(Cl)cc1)C2=O (configuration not stated),-12.9%
O=C(c1cccc(Cl)c1)N1CC(CNc2cccnc2)C2(C1)CN(c1ccccc1)C2 (configuration not stated),12.6µM*
CC(c1ccc(-c2ccc(N(C)C)nn2)cc1)N(C)C (configuration not stated),-9.2%
Cc1ccc(C(=O)NC2CCN(c3cnn(CC4CC4)c(=O)c3)CC2)cc1C,i
COc1ccc2c(c1)OCC(C(=O)NCC1(c3ccccc3)CCOCC1)C2 (configuration not stated),-21.7%
COc1ncccc1-c1cnc2[nH]cc(CC(=O)Nc3ccccc3)c2c1,i
COc1ccc(CN2CC3(CCN(C(=O)CCCc4ccccc4)CC3)C2=O)cc1,-20.7%
CCN(CC)S(=O)(=O)c1ccc(NC(=O)Cn2ncc3c([nH]c4ccccc43)c2=O)cc1,45.0%
COc1ccc(C(=O)CN2C(=O)N(c3cc(C)ccc3C)S(=O)(=O)c3ccccc32)cc1,i
CNc1cc(C2CC(NS(=O)(=O)c3ccc(Cl)s3)C2)nc(N)n1 (configuration not stated),7.94µM*
CC(C)(C)CC(=O)N1CCC2(CC1)OCC(C(=O)N1CCCC1)N2C(=O)c1ccc(F)cc1 (configuration not stated),-5.1%
COc1ccc(CN[C@@H]2CCC[C@@H](C(=O)NCc3cc(F)cc(F)c3)CC(=O)N(C)C2)cc1,-25.2%
CN1CCN(Cc2nc(C3(O)CCN(C)CC3)cs2)CC1,4.3%[44.1 µM]
Cc1ccc(C(=O)N2CCC3(CC2)N=C(c2ccc(Cl)cc2)NO3)cc1,i
O=C1CC2(CCN(CC3CCCCC3)CC2)Oc2cc(Cl)ccc21,1.41µM*
CC(C)c1noc(-c2cccn3c(CNC(=O)CCC4CCCC4)nnc23)n1,-21.3%
COc1ccc(CCNC(=O)c2ccc3c(c2)N(Cc2cccc(Cl)c2)C(=O)CS3)cc1OC,-4.4%
Cc1ccc(Cl)cc1Nc1nn2c(=O)c3ccc(C(=O)NC(C)c4ccccc4)cc3nc2s1 (configuration not stated),7.94µM*
Cc1ccccc1-c1nccn2c(C3CN(Cc4ccccc4O)C3)ncc12,0.355µM*
COCCN1C(=O)c2[nH]nc(-c3c(C)cc(C)cc3O)c2C1c1cccc(O)c1 (configuration not stated),-7.7%
Cc1ccc(-n2ncc3c(NC4CCCCCC4)ncnc32)cc1Cl,i
O=C(Cc1cccs1)N1CCC(Oc2ncccc2C(=O)N2CCCCC2)C1 (configuration not stated),i
SMILES,Pf Dd2 growth
O=C(Nc1ccccc1)N1CCOC(CN(CC2CC2)C(=O)c2cccc(F)c2)C1 (configuration not stated),i
Cc1nc(-c2ccccc2Br)cc([C@H]2CN3CC[C@H]2C[C@@H]3CNC(=O)C2CC2)n1,-0.5%
Cc1ccc(-c2ccnc(N(C)CC3CC(=O)N(C(C)(C)C)C3)n2)c(C)n1 (configuration not stated),i
COCCNc1ncnc2c1CN(c1cccnc1)C(=O)CN2C,14.7%
COc1ccc(-c2nc3c(c(SCC(=O)N(C)c4ccccc4)n2)Cc2cc(C)ccc2O3)cc1,8.7%
Cc1nc(-c2c3n(c(=O)n(CC(=O)Nc4ccccc4)c2=O)CCCC3)no1,-8.4%
CN(C)C(=O)C(C)(C)Oc1nn(Cc2cccc(Cl)c2)c2ccccc12,i
CN(C)c1cccc(NC(=O)Cc2c[nH]c3ncc(-c4cccnc4)cc23)c1,i
c1ccc(Cn2nc(C3CCOC3)nc2-c2ccoc2)cc1 (configuration not stated),-2.1%
CCN(CC)[C@H]1C[C@@H](Cc2cc(CO)on2)C1(C)C,-24.7%[44.1 µM]
O=C(NCC1(COc2cccnc2)C[C@@H](O)[C@@H](O)C1)C1CC1 (some centres not stated),7.94µM*
CO[C@@H]1COCC[C@H]1NC(=O)c1cccnc1N(C)C1CCCCC1,-28.2%
Cc1ccc2nc(-c3ccc(C)c(NC(=O)CSc4ccc(Cl)cc4)c3)oc2c1,-0.2%
CNC(=O)[C@@H](C1CC1)N1CCC[C@H]1C(=O)NC1CC1,28.2%[44.1 µM]
COCCN1C(=O)c2cccn2CC1CN (configuration not stated),-13.6%
O=C(Nc1ccc(N2CCC(NCC(c3ccncc3)N3CCOCC3)CC2)cc1)C1CCCC1 (configuration not stated),-8.9%
COCC1(CNC(=O)c2ccc(F)cc2)C[C@@H](O)[C@@H](O)C1 (some centres not stated),14.1%[44.1 µM]
O=C(O)C[C@@H]1CCN(C(=O)C2CC2)C[C@@H]1CCN1CCN(c2ccccc2)CC1,-11.1%[44.1 µM]
CCN(CC)C1CCOC2(CCN(C(=O)Cc3c(C)noc3C)CC2)C1 (configuration not stated),17.5%
COc1ccc(C(=O)N[C@@H]2CCC[C@@H]2C(=O)NCC(C)C)cc1,-13.2%
CCOC(=O)CSc1nc2ccc(NC(=O)c3ccc(Cl)cc3)cc2s1,-6.3%
Cc1cccc2c1nc1n2[C@@H](CNC(=O)c2ccc(F)cc2)COC1,i
COCC1CN(C)CC12CCN(S(=O)(=O)c1cccs1)CC2 (configuration not stated),3.55µM*
CC(C)CNC(=O)N1CCCCCCNC(=O)[C@@H]2CCCC[C@@H]21,10.1%
CCOc1ccc(CC(=O)NC2CCN(c3cc(-c4ccccc4)[nH]n3)C2)cc1OCC (configuration not stated),7.94µM*
SMILES,Pf Dd2 growth
COC[C@@H]1CN(C(=O)c2ccccn2)C[C@H]1c1ccccn1,14.1%
CCCCN(CC)CCCNC(=O)c1cn(CC)c2ccc(S(=O)(=O)N3CCc4ccccc4C3)cc2c1=O,10µM*
CCn1c(CN2CCN(C)CC2)nc2ccccc21,-22.9%
Cc1ccc(Oc2c(C(F)(F)F)oc3c(CN4CCC(C)CC4)c(O)ccc3c2=O)cc1,1µM*
COc1ccc(CN[C@H]2C[C@@H](Cc3cc(CCO)on3)C2(C)C)cc1,i
COCCNC(=O)Cc1csc2nc(C)c(-c3cc(C)n(-c4ccccc4F)n3)c(=O)n12,-14.5%
CCNC(=O)N1CCC(Oc2ncccc2C(=O)N2CCCCC2)C1 (configuration not stated),-2.1%
Cc1cccc(N2CCN(C(=O)c3ccc4c(Cl)c5c(nc4c3)CCCC5)CC2)c1C,11.2µM*
Cc1cccc(Cn2c(SCc3ccc(C(=O)NC4CCCC4)cc3)nc3cccnc32)c1,-26.1%
O=C(Cc1ccccc1)NCC1CN(Cc2ccncc2Cl)CC12CN(c1ccccc1)C2 (configuration not stated),11.2µM*
COc1ccccc1C(C(=O)O)N1CCC(OCc2cccnc2)CC1 (configuration not stated),-2.9%
CCn1c(CN2CCCCC2)nc2cc(NC(=O)COc3ccc(C(C)(C)C)cc3)ccc21,8.91µM*
CCOc1ccc(CC(=O)NC2CCCN(c3cc(-c4ccc(F)cc4)[nH]n3)C2)cc1OCC (configuration not stated),i
